Consider five compounds from PubChem BioAssay.

Experiment [1] in a line: small molecules captured by biotinylated probe aFSTL3 – biochemical, small-molecule microarray, fluorescence 635/667, stem cell growth factor project, primary screen (AID 1064).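 Note: measures binding of the biotinylated anti-FSTL3 antibody to printed compounds.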 The note with it: higher = more signal.
Experiment [2] in a line: binders from COS7 lysate, DM2A8 probe, primary screen, torsin A project, cell lysate, small-molecule microarray, fluorescence 635/667 (AID 1065). The note with it: higher = more signal, COS7 lysate expressing mutant human TOR1A.
The nature of experiment [3]: small molecules captured by biotinylated probe aFGF2 – biochemical, small-molecule microarray, fluorescence 635/667, stem cell growth factor project, primary screen (AID 1067).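 Note: measures binding of biotinylated aFGF2 protein to printed compounds on slides; z-score merges feature fluorescence and signal-to-noise across triplicate slides.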 The note with it: higher = more signal.
Experiment [4] can be described thus: small molecules captured by biotinylated probe aFGF10 – biochemical, small-molecule microarray, fluorescence 635/667, stem cell growth factor project, primary screen (AID 1071).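 Note: score merges 667 nm spot intensity and signal to noise from triplicate slides.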 The note with it: higher = more signal.
Experiment [5] has as its target Neurogenic locus notch homolog protein 2 (Homo sapiens) (UniProt Q04721). In words: small molecules binding Notch2 protein – biochemical, small-molecule microarray, 635 nm fluorescence, stem cell growth factors, primary screen (AID 1073). The note with it: higher = more signal.
For experiment [6], the target named is Pro-neuregulin-1, membrane-bound isoform (Homo sapiens) (UniProt Q02297). Put plainly: small molecules binding neuregulin-1 protein – biochemical, small-molecule microarray, fluorescence 635/667, psychiatric disease protein project, primary screen (AID 1075).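 Note: score combines 667 nm spot fluorescence with signal to noise.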 Conditions: NRG1 binding, 635 nm fluorescence, higher = more signal.
Chain of Pro-neuregulin-1, membrane-bound isoform (Homo sapiens) (Q02297 whole entry, looked up, the tested form may be a part, canonical isoform): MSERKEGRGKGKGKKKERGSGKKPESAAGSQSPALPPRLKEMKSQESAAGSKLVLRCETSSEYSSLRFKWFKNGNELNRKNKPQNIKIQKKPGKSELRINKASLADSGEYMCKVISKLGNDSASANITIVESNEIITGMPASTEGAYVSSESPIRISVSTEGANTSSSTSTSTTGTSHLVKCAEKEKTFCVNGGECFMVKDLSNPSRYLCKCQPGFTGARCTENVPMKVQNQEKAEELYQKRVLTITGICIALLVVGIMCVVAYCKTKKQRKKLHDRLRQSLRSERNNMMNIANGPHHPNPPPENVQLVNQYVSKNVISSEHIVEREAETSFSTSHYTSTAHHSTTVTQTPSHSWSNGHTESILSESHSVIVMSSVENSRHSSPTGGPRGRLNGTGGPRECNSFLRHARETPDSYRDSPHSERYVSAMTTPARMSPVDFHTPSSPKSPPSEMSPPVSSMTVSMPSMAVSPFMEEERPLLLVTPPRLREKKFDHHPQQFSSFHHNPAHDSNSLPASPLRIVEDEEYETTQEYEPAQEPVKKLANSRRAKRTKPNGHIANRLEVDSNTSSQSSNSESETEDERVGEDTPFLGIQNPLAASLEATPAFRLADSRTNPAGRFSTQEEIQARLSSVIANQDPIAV
Experiment [7] relates to Neuregulin-1 EGF-like domain. Put plainly: small molecules binding NRG1 EGF domain – biochemical, small-molecule microarray, 635 nm fluorescence, primary screen (AID 1081).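 Note: binding of the protein to compounds printed on small-molecule microarray slides.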 Conditions: higher = more signal.
Experiment [8] is described as follows: FRG1 expression reporter modulators in myotubes – cell-based, C2C12 myotubes, firefly/Renilla luciferase, luminescence, FRG1 inhibition for FSHD, primary screen (AID 1084). Conditions: FRG1 promoter luciferase, higher = more signal, called active from +8 up or from −8 down.
The nature of experiment [9]: small molecules captured by biotinylated probe aFST – biochemical, small-molecule microarray, fluorescence 635/667, stem cell growth factor project, primary screen (AID 1086).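 Note: score merges 667 nm fluorescence with signal-to-noise of each printed compound spot.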 Conditions: higher = more signal.
Experiment [10] in a line: binders of probe aHhip on microarray, primary screen, stem cell growth factor project, biochemical, small-molecule microarray, fluorescence 635/667 (AID 1087).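 Note: score merges spot fluorescence at 667nm with spot signal to noise ratio.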 The note with it: higher = more signal.
For experiment [11], the system named is PRMT1 (protein arginine N-methyltransferase 1). Put plainly: small molecules binding arginine methyltransferase PRMT1 – biochemical, small-molecule microarray, 635 nm fluorescence, primary screen (AID 1088).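 Note: binding of Prmt1 protein to compounds spotted on small-molecule microarray slides.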 Conditions: higher = more signal.
Experiment [12] is described as follows: growth effects on S. cerevisiae YJM789 – YJM789 clinical isolate, OD600, 24 h, basal, primary screen (AID 1089).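 Note: growth of clinical yeast isolate S. cerevisiae YJM 789 seeded 1000 cells per well; test concentration not given here.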 Conditions: higher = more signal, called active from +8 up or from −8 down.
A short description of experiment [13]: S. pombe growth modifiers, basal conditions – strain 972, OD600, 24 h, no modulator, primary screen (AID 1090).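 Note: basal condition with compound alone and no growth modifier present; test concentration not given here.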 The note with it: S. pombe 972 growth, higher = more signal, called active from +8 up or from −8 down.
A short description of experiment [14]: budding yeast growth modifiers under rapamycin – strain BY4716, OD600, 96 h, primary screen (AID 1091). Note: test concentration not given here. Conditions: S. cerevisiae BY4716 + rapamycin, higher = more signal, called active from +8 up or from −8 down.
Experiment [15] has as its target Torsin-1A-interacting protein 2 (Homo sapiens) (UniProt Q8NFQ8). In words: small molecules binding lysate-expressed LULL1 – cell lysate, human LULL1 lysate, 635/667 nm fluorescence, primary screen (AID 1092).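 Note: probe is lysate of COS7 cells overexpressing human LULL1; score merges per-feature 667 nm fluorescence with signal-to-noise.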 The note with it: small-molecule microarray, hLULL1 lysate binding, 635 nm fluorescence; higher = more signal.
Experiment [16] can be described thus: optical density change of DRC41 E. coli – strain DRC41, OD650, 24 h, E. coli filamentation project, primary screen (AID 1093).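 Note: MC1000 strain lacking acrAB efflux and sulA so SOS filamentation is blocked; test concentration not given here.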 Conditions: E. coli DRC41 growth, higher = more signal, called active from +8 up or from −8 down.
A short description of experiment [17]: probe aLefty2 binding to arrayed compounds – biochemical, biotinylated probe, 635/667 nm fluorescence, primary screen (AID 1094).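 Note: score merges spot fluorescence near 667 nm with spot signal-to-noise ratio.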 Conditions: small-molecule microarray, higher = more signal.
Experiment [18] has as its system Noggin (protein binding on small-molecule microarray). In words: small molecules binding Noggin protein – biochemical, 635/667 nm fluorescence, primary screen (AID 1095).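 Note: score merges 667 nm feature fluorescence with signal to noise over triplicate slides.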 Conditions: 635 nm fluorescence, higher = more signal.
The target in experiment [19] is Neurogenic locus notch homolog protein 3 (Homo sapiens) (UniProt Q9UM47). Put plainly: small molecules binding NOTCH3 protein – biochemical, 635/667 nm fluorescence, primary screen (AID 1096). Conditions: small-molecule microarray, 635 nm fluorescence, higher = more signal.
Experiment [20] in a line: probe aEGFR binding to arrayed compounds – biochemical, biotinylated probe, 635/667 nm fluorescence, primary screen (AID 1097).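 Note: probe is a biotinylated anti-EGFR antibody binding compounds printed on slides; score combines fluorescence near 667 nm and signal to noise of each spot.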 The note with it: small-molecule microarray, higher = more signal.

Activity calls are given as the source filed them.

Chain of Neurogenic locus notch homolog protein 2 (Homo sapiens) (Q04721 whole entry, looked up, canonical isoform): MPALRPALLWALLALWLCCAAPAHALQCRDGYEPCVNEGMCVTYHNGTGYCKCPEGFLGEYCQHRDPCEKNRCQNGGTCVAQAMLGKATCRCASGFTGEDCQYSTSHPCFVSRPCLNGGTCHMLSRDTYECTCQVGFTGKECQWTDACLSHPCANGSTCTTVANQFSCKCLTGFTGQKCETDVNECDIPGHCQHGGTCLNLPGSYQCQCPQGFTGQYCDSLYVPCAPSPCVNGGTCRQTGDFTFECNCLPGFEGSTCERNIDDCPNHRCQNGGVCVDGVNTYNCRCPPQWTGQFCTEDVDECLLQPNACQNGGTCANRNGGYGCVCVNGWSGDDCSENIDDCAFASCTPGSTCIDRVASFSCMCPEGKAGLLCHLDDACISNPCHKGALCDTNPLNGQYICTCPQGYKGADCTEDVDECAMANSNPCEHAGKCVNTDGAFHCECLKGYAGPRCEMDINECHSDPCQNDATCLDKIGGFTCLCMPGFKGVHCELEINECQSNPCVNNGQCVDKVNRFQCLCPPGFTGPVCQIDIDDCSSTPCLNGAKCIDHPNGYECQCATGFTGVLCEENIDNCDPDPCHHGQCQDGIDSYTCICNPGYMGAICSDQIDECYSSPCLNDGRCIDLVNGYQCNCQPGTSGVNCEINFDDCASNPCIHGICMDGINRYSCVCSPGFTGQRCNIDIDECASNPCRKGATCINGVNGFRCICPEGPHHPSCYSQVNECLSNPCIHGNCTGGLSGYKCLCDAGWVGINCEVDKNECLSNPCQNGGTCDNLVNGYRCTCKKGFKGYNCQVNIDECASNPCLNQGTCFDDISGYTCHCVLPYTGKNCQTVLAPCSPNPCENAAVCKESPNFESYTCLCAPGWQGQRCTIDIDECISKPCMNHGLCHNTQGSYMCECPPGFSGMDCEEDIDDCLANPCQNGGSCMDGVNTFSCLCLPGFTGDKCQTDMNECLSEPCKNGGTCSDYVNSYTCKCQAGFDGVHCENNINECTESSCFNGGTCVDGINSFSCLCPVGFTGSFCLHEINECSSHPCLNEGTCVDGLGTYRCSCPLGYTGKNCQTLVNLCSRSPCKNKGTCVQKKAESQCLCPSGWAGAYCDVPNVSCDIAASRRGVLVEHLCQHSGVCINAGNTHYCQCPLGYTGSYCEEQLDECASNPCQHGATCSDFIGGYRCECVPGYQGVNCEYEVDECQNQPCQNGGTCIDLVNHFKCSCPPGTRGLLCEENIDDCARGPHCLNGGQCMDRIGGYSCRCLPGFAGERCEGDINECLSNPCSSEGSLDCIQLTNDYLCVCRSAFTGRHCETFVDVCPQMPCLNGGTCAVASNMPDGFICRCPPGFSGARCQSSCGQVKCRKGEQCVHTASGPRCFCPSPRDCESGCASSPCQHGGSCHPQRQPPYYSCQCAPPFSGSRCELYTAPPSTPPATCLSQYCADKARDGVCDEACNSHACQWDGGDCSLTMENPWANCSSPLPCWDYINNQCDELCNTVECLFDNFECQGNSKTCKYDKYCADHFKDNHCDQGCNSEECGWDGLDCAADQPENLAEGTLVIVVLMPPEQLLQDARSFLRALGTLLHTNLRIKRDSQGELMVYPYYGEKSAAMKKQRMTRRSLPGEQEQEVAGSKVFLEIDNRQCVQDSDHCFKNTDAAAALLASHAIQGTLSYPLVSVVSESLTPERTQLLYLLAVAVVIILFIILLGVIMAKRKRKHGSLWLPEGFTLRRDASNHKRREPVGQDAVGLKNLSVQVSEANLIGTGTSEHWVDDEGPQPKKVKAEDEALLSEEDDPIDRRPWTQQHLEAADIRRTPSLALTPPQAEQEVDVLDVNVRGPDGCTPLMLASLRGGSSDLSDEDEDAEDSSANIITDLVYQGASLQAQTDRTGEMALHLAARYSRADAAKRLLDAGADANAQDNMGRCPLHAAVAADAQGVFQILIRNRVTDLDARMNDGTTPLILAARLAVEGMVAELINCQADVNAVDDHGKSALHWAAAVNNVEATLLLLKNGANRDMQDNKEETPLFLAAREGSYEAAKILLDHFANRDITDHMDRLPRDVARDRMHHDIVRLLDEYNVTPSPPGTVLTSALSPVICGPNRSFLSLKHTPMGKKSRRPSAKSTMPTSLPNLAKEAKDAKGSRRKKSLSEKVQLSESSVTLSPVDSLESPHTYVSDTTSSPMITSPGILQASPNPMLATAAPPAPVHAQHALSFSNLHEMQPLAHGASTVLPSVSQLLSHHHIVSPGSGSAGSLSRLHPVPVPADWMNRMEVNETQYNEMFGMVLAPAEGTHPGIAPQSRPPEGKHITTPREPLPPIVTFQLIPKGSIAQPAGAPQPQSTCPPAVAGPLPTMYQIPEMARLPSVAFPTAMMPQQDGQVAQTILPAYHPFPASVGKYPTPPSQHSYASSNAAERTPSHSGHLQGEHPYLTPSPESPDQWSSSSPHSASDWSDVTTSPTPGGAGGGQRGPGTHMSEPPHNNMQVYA
Chain of Torsin-1A-interacting protein 2 (Homo sapiens) (Q8NFQ8 whole entry, looked up): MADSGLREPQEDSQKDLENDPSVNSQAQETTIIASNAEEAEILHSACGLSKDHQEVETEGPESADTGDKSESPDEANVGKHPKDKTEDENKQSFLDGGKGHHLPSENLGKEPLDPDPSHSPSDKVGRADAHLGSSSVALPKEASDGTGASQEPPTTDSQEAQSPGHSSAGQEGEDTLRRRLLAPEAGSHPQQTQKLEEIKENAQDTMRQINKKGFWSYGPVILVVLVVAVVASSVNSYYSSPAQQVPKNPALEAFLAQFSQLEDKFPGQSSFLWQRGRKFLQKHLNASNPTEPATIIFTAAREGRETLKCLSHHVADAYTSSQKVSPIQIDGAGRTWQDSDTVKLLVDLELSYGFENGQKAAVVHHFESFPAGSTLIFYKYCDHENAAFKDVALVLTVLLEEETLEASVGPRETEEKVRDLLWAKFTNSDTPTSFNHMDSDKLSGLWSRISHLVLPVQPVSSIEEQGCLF

As to `C=CCN1C(=O)[C@]2(O[C@H](CCO)[C@@H]([Si](C)(C)c3ccc(OC)cc3)[C@@H]2C)c2cc(N3C(=O)COc4ccccc43)ccc21`, the composite z-score is 0.174 in [1]; -0.142 in experiment [2]; -0.0597 in [3]; 0.606 in experiment [4]; 0.248 in experiment [5]; 0.966 in experiment [6]. The composite z-score is 0.698 in experiment [7]; -0.0347 in [9]; -0.297 in [10]; 1.53 in [11]; 1.29 in experiment [15]; -0.192 in [17]. In addition, the composite z-score in experiment [18] was 0.679; in experiment [19], 0.763; in [20], -0.12. The z-score was -0.998 (inactive) in [8]; 1.81 (inactive) in experiment [12]; 0.0538 (inactive) in experiment [13]; 32.6 (active) in [14]; 1.64 (inactive) in experiment [16].
For `COC(=O)[C@@]1(Cc2ccccc2CN=[N+]=[N-])N=C(c2ccc(OCCCO)cc2)O[C@H]1c1ccccc1`, the composite z-score was 1.4 in experiment [1]; -0.0284 in experiment [2]; 0.118 in [3]; -0.774 in [4]; -0.0293 in [5]; 0.532 in [6]. Besides, the composite z-score in [7] is 1.2; in experiment [9], 0.187; in experiment [10] it was -0.451; in [11] it was 1.45; in [15], 1.94; in [17], 0.547. Moreover, the values for the composite z-score in experiment [18], in experiment [19] and in experiment [20] were 0.151, 0.107 and 0.0209, respectively. In addition, the z-score in experiment [8] was -2.17 (inactive); in experiment [12], 0.682 (inactive); in experiment [13], -2.11 (inactive); in [14], 35.9 (active); in experiment [16], 0.77 (inactive).
Regarding `CN1C(=O)C2C=CC(C(O)c3ccc(F)cc3)N(NC(=O)OC(C)(C)C)C2C1=O` (stereo not given), the composite z-score in experiment [1] is -0.179; in experiment [2] it was -0.598; in [3], 0.0505; in [4], 0.257; in experiment [5], 1; in experiment [6], 1.68. The composite z-score is 1.38 in experiment [7]; 0.734 in experiment [9]; -0.0464 in experiment [10]; 0.219 in experiment [11]; 3.28 in [15]; -0.0154 in experiment [17]. The composite z-score was -0.205 in experiment [18], 0.816 in experiment [19] and -0.0531 in experiment [20]. Moreover, the z-score is 0.186 (inactive) in [8]; 1.19 (inactive) in experiment [12]; 2.11 (inactive) in experiment [13]; 1.71 (inactive) in experiment [14]; -1.31 (inactive) in experiment [16].
Regarding `NCCCCCNC(=O)[C@H]1C[C@H]2C(=O)N[C@@H](Cc3ccccc3)C(=O)N2[C@H]1c1ccc(O)cc1`, the composite z-score in experiment [1] is 2.14; in experiment [2] it was -0.045; in experiment [3], 0.175; in experiment [4], 0.199; in experiment [5], 0.685; in experiment [6], 1.73. Also, the composite z-score in [7] was 0.573; in experiment [9] it was 1.46; in [10], 0.883; in [11], 0.584; in experiment [15] it was 1.92; in experiment [17], 0.887. Also, the composite z-score in experiment [18] is 0.521; in [19], 0.423; in experiment [20], 0.151. Moreover, the z-score in [8] was 0.902 (inactive); in experiment [12], 0.5 (inactive); in experiment [13], -0.335 (inactive); in experiment [14] it was -0.578 (inactive); in experiment [16] it was 0.0565 (inactive).
With `COCCOC(=O)N1C(=O)[C@@]2(c3cc(C#CC4=CCCCC4)ccc31)[C@H](c1ccc(O)cc1)N1[C@H](c3ccccc3)[C@H](c3ccccc3)OC(=O)[C@H]1[C@@H]2C(=O)NC[C@H](O)c1ccccc1`, the composite z-score is -0.217 in experiment [1]; 0.167 in experiment [2]; 0.0059 in [3]; 0.824 in experiment [4]; 1.18 in experiment [5]; 1.3 in experiment [6]. Further, the composite z-score in experiment [7] is 1.2; in [9] it was 0.443; in experiment [10] it was -0.174; in experiment [11], 1.56; in experiment [15], 2.51; in [17], -0.003. Further, the composite z-score is 0.782 in [18], 1.07 in experiment [19] and 0.0397 in experiment [20]. Moreover, the z-score in experiment [8] is 0.675 (inactive); in experiment [12], 1.44 (inactive); in experiment [13], 0.236 (inactive); in experiment [14], 3.15 (inactive); in [16], 0.12 (inactive).
